Compound activity (PubChem)
Polio RdRp inh: inhibitors of poliovirus RNA polymerase binding and polymerization; % elongation, % (compound at 16.7 µg/mL); poliovirus polymerase elongation, fluorescence polarization; stronger effect = lower value; P03300; 150,000 compounds, 0.66% hits; in the data active = % elongation below about 90%
MenB inh: inhibitors of Mycobacterium tuberculosis MenB enzyme | AID 540299 | P9WNP5 | 100,000 compounds, 0.43% hits | inhibition, % (concentration not given with the values) | MenB enzyme assay, absorbance read-out; in the data active = inhibition above about 21%, passing the limit was not always enough
AID504770: growth inhibitors of E. coli YBA685 in a screen for V. cholerae RctB (chromosome II replication) inhibitors. AID 504770. E. coli YBA685 rctB-dependent plasmid, OD600 growth, 3 h; stronger effect = lower value. z-score (concentration not given with the values). 130,000 compounds, 0.27% hits; in the data active = z-score below about -2, passing the limit was not always enough
MbtI inh: MbtI salicylate synthase inhibition; P9WFX0; 100,000 compounds, 0.89% hits; inhibition, % (concentration not given with the values); purified MbtI enzyme, fluorescence intensity read-out; AID 493033; in the data active = inhibition mostly above about 56%, no sharp cut-off; inactive = mostly below about 77%
Target sequence (P9WFX0 whole entry, looked up): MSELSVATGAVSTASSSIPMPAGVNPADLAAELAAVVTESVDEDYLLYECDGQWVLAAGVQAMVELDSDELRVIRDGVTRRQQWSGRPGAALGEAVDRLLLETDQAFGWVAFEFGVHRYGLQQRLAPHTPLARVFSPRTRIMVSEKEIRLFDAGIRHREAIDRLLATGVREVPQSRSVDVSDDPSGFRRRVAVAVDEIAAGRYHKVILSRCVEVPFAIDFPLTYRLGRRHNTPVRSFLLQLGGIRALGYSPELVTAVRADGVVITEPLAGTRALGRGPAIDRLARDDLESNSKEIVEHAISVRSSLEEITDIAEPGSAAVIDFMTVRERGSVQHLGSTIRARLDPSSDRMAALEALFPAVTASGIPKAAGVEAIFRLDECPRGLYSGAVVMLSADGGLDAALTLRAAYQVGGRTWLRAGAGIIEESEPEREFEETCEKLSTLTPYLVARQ
* hit, by the source's call; . = no result shown; ! = a repeat was not active. Only some compounds are listed: those with a hit (about 1.4% of all), similar ones and a draw of the others.

SMILES	Polio RdRp inh	MenB inh	AID504770	MbtI inh
O=C(OCc1cc(=O)n2cc(Br)ccc2n1)C1=COCCO1	109	-19	2.2	15
CC(C)CNc1nc(-c2ccccc2)cs1	102	-50	-0.8	91*
COc1ccc(-c2nc(N)s[n+]2-c2ccccc2)cc1	102	.	1.5	98*
O=C(Nc1ncnc2sc3c(c12)CCC3)c1ccccc1	.	.	-0.45	.
O=c1c2ccccc2n2c(=S)[nH]nc2n1Cc1ccccc1	98	-106	-0.45	38
NC(=O)/C=C/C(=O)Nc1ccccc1Cl	101	-60	0.25	100*
COc1ccc(C=C2C(=O)N(C)C(=S)N(C)C2=O)c(C)c1	98	-56	-0.75	5
O=C(COc1cccc2ccccc12)Oc1ccc(-c2nnco2)cc1	103	-2	-0.1	53
O=C1CC(Nc2ccccc2)C(=O)N1c1ccccc1Cl (stereo not drawn)	107	-8	-0.5	.
Cc1nnc2ccc(NN)nn12	101	-25	-0.75	5
NN=C(c1ccccc1)c1ccccc1	101	1	-0.75	19
Cc1cc(C)n(CCCO)c(=O)c1C#N	102	-27	-2.9*	89
NC1CCN(C(=O)NC2CCCCC2)CC1	101	24*	-0.2	-3
CCc1ccc(CN(C)C(=O)c2ccc3c(c2)OCO3)cc1	103	-11	0.05	2
CN1CCN(C(=O)CSc2nc3ccccc3nc2SCC(=O)N2CCN(C)CC2)CC1	103	-4	1.5	8
O=C(O)CCC(C(=O)O)N1C(=O)/C(=C/C=C/c2ccco2)SC1=S (stereo not drawn)	89*	-202	0.75	11
CC(=O)NCc1nc2ccccc2n1CC(C)C	.	.	-0.1	.
CCn1c(CCC(=O)Nc2ccc(N3CCOCC3)cc2)nc2cc(S(=O)(=O)N(C)C)ccc21	.	-29	-0.05	-6
C=CCNC(=S)C(=O)Nc1ccccc1	81*	-42	1.6	.
CCS(=O)(=O)c1ccc2oc(SCC(=O)N3CC(C)OC(C)C3)nc2c1 (stereo not drawn)	106	20	-1.1	-10
O=C(/C=C/Sc1nc2ccccc2o1)c1ccccc1	97	-6	0.3	54*
Clc1nc2c(Cl)cccc2s1	103	-25	-1	59*
Cc1c(C)[n+]([O-])c2ccc3c(non3O)c12	101	-138	-2.2*	13
CCOC(=O)CCSc1n[nH]c(=S)s1	103	-22	0.3	85*
O=C(Nc1nnc(C(F)(F)F)s1)c1ccccc1	100	-34	-0.65	92*
SMILES	Polio RdRp inh	MenB inh	AID504770	MbtI inh
O=C(CSC1CCCC1)NCC1CCCCC1	100	.	-0.15	-4
CC(C)(C)C(=O)Nc1cc(C(F)(F)F)cc(C(F)(F)F)c1	.	.	-0.55	.
COc1ccc(CSc2cccc3cccnc23)cc1	105	.	-0.55	33
COc1cccc(-c2cc(C(=O)N3CCN(c4ccccc4)CC3)on2)c1	105	-22	0.9	-9
S=C1NC2Nc3ccccc3C2=NN1CC1CCCO1 (stereo not drawn)	105	-32	0.45	12
CCn1c(=O)c2cc(C(=O)N(CCN(C)C)Cc3ccccc3)sc2c2ccccc21	87*	.	.	.
O=C(Nc1cc(C(F)(F)F)cc(C(F)(F)F)c1)C(=S)N1CCCCC1	76*	1	0.9	.
O=C(OCC1CCNCC1)c1ccc(F)cc1	102	27*	0.95	14
O/N=C1/CCCc2nn(-c3ccccc3)nc21	62*	18	0.15	.
S=C(Nc1ccc2nsnc2c1)N1CCCC1	89*	-4	0.1	-12
CCSc1nsc(NC(=O)Nc2cccc(F)c2)n1	102	15	-2.8*	20
N#CC1=C2SCN(C3CCCCC3)CN2C(=O)CC1c1ccccc1 (stereo not drawn)	101	-13	0.5	73*
COc1ccc(C)cc1NC(=O)CN(C)Cc1nc2ccccc2c(=O)[nH]1	89*	-38	-0.15	10
CC(=O)Nc1ccc(C(=S)NCCCO)cc1	77*	-7	-1.1	85
Fc1ccc(-c2nc3n(n2)Cc2ccccc2-3)cc1	100	-7	-0.5	-10
COc1ccc(-c2cc(C(=O)Oc3ccc(Cl)cc3)c3ccccc3n2)cc1	105	.	.	.
CC(C)N(C(=O)CSc1ccccc1Cl)c1ccccc1	101	.	0.15	-9
O=S(=O)(c1cccc(Cl)c1Cl)N1CCN(c2ncccn2)CC1	106	-3	1.9	4
CCOC(=O)c1c(N2C(=O)C=CC2=O)sc(C)c1-c1ccccc1	108	-14	-0.45	77*
c1ccc(OCCSc2nc3ccccc3[nH]2)cc1	101	-1	0.25	-1
CN(C)C(=S)Nc1ccccc1N1CCOCC1	98	-11	-0.6	95*
O=c1cc(-c2ccccc2)sc(=O)[nH]1	108	5	-0.1	.
CC1=NN(c2ccccc2)C(=O)/C1=C/c1ccc(-c2ccccc2)o1	99	7	0.85	1
O=c1oc2c3c(ccc2c2ccccc12)OCN(Cc1ccc(Cl)cc1)C3	88*	.	.	.
C=CCOC(=O)c1sc(N2CCCC2=O)c(C(=O)OCC)c1C	102	3	-0.4	8
SMILES	Polio RdRp inh	MenB inh	AID504770	MbtI inh
N#CC1=C(SCc2ccccc2)SC(c2ccc(C(=O)O)cc2)NC1=O (stereo not drawn)	86*	25	0.2	9
Cc1ccc(-n2c(C)cc(/C=C3\SC(=O)NC3=O)c2C)cc1	100	39*	0.7	-27
OCn1c(=S)sc2ccccc21	102	.	-0.4	93*
COc1ccc2c(c1)C(C(C#N)C#N)c1c(nc(N)c(C#N)c1N)O2 (stereo not drawn)	96	-25	-3*	64
COCC(=O)N1CCN(c2ccc(F)cc2)CC1	101	-30	-0.6	-19
Cc1nn(-c2cccc(C(F)(F)F)c2)c2sc(C(=O)O)cc12	102	-12	0.15	-6
Cc1cc2c(c(=O)n1C)C(c1ccc(C(C)C)cc1)C(C#N)=C(N)O2 (stereo not drawn)	106	-46	2.3	-5
CC12CCC(=O)N1C(C(=O)OCC(=O)N1CCN(S(=O)(=O)c3ccc4ccccc4c3)CC1)CS2 (stereo not drawn)	105	-3	0.45	7
Cc1cc(C)nc(SCC(N)=O)n1	101	46*	-0.75	-11
Cc1cc(NC(=O)CCCO)n[nH]1	.	.	-0.4	.
Nc1ccc(C(=O)O)c(O)c1	99	8	-0.05	-50
O=C(c1ccccc1)c1ccccc1C(=O)N1CCN(C2CCS(=O)(=O)C2)CC1 (stereo not drawn)	102	-18	0.25	-3
CC(C)C(NC(=O)Cc1ccccc1)C(=O)N1CCN(S(=O)(=O)c2ccccc2C#N)CC1 (stereo not drawn)	108	5	-2.1	-10
COC(=O)C1C(=O)NC(S)=C(C#N)C1c1ccccc1Cl (stereo not drawn)	106	-12	-0.25	87*
N#Cc1cccc(NC(=O)c2sc3nc4c(cc3c2N)C2CCN4CC2)c1	103	-28	2	-192
N#Cc1c(Nc2ccccc2Cl)s[nH]c1=O	102	-14	-1.6	67
CSc1nn(C)c2cnn(C)c(=O)c12	55*	-2	-0.8	71
OCCn1nc2c3ccccc3nc-2n(-c2ccccc2)c1=S	85*	-40	-0.2	72
